# In PubChem BioAssay AID504617 (Sanford-Burnham Center for Chemical Genomics, 2011):
# The list shows a part of the results. The source made the active and inactive calls.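 Rule for the calls: active = mean activity change at or below -40%, meaning activation of 40% or more, at 20 µM; inactive = the rest.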
# Molecular target: Apoptotic protease-activating factor 1 (Homo sapiens) (UniProt O14727)
# Experiment: Apaf-1 activators, single-dose retest, confirmation, biochemical, fluorescence, DEVD-Rh110, 20 µM (AID 504617)
# Conditions: reconstituted apoptosome caspase-3 activity, at 20 µM, active compounds read low
# Apoptotic protease-activating factor 1 (Homo sapiens), sequence (O14727 whole entry, looked up): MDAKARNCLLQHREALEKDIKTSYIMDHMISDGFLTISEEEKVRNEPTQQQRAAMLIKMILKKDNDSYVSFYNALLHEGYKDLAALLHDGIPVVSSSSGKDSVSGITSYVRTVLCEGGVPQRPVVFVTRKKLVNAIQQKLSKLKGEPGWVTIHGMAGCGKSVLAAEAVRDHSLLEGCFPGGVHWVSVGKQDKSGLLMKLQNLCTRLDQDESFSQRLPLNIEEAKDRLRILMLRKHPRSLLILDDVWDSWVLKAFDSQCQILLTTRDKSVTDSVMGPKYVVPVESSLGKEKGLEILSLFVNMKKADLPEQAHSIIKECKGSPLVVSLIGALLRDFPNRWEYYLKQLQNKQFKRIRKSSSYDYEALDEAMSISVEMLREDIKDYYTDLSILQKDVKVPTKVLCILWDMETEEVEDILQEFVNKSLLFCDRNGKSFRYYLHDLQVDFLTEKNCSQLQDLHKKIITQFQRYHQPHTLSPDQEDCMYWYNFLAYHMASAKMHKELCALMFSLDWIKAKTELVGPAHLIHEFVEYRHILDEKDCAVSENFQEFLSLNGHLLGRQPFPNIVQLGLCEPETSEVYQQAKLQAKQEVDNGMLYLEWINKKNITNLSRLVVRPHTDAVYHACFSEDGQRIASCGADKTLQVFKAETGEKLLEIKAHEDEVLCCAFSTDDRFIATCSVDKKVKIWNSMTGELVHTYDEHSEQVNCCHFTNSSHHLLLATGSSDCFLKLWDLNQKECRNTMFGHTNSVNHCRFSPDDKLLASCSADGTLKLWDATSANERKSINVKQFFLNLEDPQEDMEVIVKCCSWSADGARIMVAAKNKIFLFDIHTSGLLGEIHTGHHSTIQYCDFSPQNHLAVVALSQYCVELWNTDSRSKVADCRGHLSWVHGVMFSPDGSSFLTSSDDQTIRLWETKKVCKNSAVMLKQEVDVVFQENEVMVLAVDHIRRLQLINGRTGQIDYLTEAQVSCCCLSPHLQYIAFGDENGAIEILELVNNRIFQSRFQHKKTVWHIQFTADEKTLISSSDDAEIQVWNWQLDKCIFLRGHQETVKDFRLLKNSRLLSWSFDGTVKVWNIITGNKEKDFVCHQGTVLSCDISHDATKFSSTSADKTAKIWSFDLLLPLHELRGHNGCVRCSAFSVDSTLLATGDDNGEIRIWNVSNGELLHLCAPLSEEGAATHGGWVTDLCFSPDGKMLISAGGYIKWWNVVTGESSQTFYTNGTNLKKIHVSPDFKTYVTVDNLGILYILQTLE
row,Structure (SMILES),"activity change, negative = activation"
1,CC(C)N1CCC(NC(=O)Nc2ccccc2)CC1,9.51% (inactive)
2,O=C(CSc1ccc(-c2ccc(-n3cccn3)cc2)nn1)Nc1ccc([N+](=O)[O-])cc1,8.16% (inactive)
3,COc1ccc(C2c3ccc(O)cc3Oc3ncn(CCCO)c(=N)c32)cc1OC (stereo unspecified),0.56% (inactive)
4,C=C(C)C(=O)Nc1cccc(C2=NOC3(C2)C[C@H](C(N)=O)N(C(=O)C(c2ccccc2)c2ccccc2)C3)c1 (stereo partly specified),-78.6% (active)
5,Cc1ccc(S(=O)(=O)c2c(N)n(C)c3nc4ccccc4nc23)cc1,18.5% (inactive)
6,COc1ccc(OCCCC(=O)NCCc2ccccc2)cc1,4.66% (inactive)
7,C=CC1=C(C(=O)O)N2C(=O)[C@@H](NC(=O)/C(=N/OCC(=O)O)c3csc(N)n3)[C@H]2SC1,-113% (active)
8,Clc1cccc(-c2nc3nc4ccccc4nc3n2Cc2ccco2)c1,21.3% (inactive)
9,Brc1ccc(/C=N/N2CCN(C3c4ccccc4-c4ccccc43)CC2)s1,4.14% (inactive)
10,Cc1nn(CC(=O)Nc2ccc(C#N)cc2)c(C)c1[N+](=O)[O-],-10.5% (inactive)
11,CN(C)S(=O)(=O)c1ccc(C(=O)NCCN=C2NS(=O)(=O)c3ccccc32)cc1,4.07% (inactive)
12,Cc1ccc(S(=O)(=O)N2CCOCC2)cc1C(=O)NC(=S)N(Cc1ccccc1)C(C)C,16.4% (inactive)
13,O=C(CN1C(=O)C2C3C=CC(C3)C2C1=O)NCCc1ccccc1Cl (stereo unspecified),10.8% (inactive)
14,Nc1cc(C(F)(F)F)ccc1N1CCOCC1,16.7% (inactive)
15,O=c1[nH]cnc2c1c(-c1ccccc1)cn2-c1ccc(F)cc1,10.9% (inactive)
16,N#CC1(C#N)C(C(=O)C23CC4CC(CC(C4)C2)C3)C12CCOCC2 (stereo unspecified),6.87% (inactive)
17,CC1COc2ccccc2N1C(=O)c1cccnc1Cl (stereo unspecified),6.25% (inactive)
18,CC(C)OCCCNC(=S)N1CCC(C(=O)c2ccc3c(c2)OCCO3)CC1,17.5% (inactive)
19,CCOCCc1c(O)nc(SCC(=O)NCc2ccco2)[nH]c1=O,7% (inactive)
20,O=C(CCc1ccccc1)NNC(=O)c1ccc(Br)cc1,5.47% (inactive)
21,Cc1ccc(Nc2nc(CSc3nnc(-c4ccncc4)n3-c3ccccc3C)cs2)cc1,26.5% (inactive)
